From the supplement of paper PMC6411743
± gives the standard deviation of the averaged measurements. About 6,200 targets were measured; listed, in parts, are those with the largest changes and a random draw of the rest.

Compound: Nc1ncnc2c1ncn2[C@@H]1O[C@H](COP(=O)(O)OP(=O)(O)NP(=O)(O)O)[C@@H](O)[C@H]1O [adenylyl imidodiphosphate]
Assay: NP40-soluble protein abundance relative to vehicle (solubility fold change) (ratio); higher = more soluble protein in presence of AMP-PNP
Method in brief: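 Crude Jurkat lysate, prepared by Dounce homogenisation, was exposed to eight concentrations from 0.1 to 10 mM for 10 min at room temperature and then 3 min at 37 °C. Solubilisation used 0.8% NP40 with benzonase for 60 min at 4 °C, followed by ultracentrifugation and TMT labelling of the supernatant for LC-MS/MS. After vsn normalisation of intensities, each value is the fold change against the detergent-processed vehicle within each replicate, across three independent experiments.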

Chain of UniProt Q9Y2X3 (Q9Y2X3 whole entry): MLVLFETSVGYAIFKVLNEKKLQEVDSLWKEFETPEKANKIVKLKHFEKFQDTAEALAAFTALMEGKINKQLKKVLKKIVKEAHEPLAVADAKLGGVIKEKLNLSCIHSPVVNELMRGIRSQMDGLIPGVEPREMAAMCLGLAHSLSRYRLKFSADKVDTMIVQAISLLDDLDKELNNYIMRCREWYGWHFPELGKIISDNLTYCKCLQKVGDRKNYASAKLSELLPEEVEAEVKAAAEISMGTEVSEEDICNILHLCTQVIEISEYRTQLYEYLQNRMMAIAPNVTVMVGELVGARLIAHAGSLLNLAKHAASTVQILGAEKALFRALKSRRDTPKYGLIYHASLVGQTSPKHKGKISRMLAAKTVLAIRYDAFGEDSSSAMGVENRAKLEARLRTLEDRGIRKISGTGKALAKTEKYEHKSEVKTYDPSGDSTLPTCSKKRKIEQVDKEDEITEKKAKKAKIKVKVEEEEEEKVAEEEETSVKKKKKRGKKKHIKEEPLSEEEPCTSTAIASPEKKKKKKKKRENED
Chain of UniProt Q99436 (Q99436 whole entry): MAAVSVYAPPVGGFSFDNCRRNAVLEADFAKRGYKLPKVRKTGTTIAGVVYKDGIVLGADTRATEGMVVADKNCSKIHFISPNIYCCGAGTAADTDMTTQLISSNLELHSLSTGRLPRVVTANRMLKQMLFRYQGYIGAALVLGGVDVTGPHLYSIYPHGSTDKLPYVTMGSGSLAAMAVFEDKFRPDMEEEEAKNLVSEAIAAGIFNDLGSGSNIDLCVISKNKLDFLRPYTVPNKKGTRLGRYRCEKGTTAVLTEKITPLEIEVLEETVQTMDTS
Chain of UniProt Q9BWD1 (Q9BWD1 whole entry): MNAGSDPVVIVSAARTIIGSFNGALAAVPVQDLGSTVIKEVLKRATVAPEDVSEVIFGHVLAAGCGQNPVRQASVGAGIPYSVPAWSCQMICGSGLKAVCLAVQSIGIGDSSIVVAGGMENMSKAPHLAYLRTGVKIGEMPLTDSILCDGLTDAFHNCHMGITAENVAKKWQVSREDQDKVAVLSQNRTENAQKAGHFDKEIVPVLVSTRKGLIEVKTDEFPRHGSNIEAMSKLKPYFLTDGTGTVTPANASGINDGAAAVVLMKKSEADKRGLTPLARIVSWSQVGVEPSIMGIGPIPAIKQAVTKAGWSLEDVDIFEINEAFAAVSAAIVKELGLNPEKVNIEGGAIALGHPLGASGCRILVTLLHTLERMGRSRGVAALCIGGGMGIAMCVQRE
Chain of UniProt Q9UNX4 (Q9UNX4 whole entry): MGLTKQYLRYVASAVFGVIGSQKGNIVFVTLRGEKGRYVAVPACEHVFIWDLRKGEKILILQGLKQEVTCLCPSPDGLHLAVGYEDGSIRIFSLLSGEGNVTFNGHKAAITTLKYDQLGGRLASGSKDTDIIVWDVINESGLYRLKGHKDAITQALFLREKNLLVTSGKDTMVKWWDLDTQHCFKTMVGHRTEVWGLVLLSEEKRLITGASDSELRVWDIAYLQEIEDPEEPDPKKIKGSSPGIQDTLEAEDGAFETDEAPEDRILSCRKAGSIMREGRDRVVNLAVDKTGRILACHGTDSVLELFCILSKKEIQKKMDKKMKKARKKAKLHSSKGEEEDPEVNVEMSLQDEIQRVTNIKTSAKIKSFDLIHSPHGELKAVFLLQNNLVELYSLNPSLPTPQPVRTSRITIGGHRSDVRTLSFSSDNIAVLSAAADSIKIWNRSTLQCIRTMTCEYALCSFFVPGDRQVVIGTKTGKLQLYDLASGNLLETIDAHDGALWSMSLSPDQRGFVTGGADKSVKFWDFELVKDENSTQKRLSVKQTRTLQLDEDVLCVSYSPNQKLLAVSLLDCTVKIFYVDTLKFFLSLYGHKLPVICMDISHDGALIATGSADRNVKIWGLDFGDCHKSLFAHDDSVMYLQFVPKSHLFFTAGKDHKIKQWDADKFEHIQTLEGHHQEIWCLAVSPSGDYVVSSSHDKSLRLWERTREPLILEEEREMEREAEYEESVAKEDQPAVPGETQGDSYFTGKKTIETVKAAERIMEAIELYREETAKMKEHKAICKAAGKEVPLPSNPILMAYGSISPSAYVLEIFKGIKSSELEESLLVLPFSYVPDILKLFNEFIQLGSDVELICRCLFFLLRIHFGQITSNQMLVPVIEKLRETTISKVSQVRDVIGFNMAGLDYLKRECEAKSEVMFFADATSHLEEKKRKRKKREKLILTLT
Chain of UniProt Q9BTC0 (Q9BTC0 whole entry): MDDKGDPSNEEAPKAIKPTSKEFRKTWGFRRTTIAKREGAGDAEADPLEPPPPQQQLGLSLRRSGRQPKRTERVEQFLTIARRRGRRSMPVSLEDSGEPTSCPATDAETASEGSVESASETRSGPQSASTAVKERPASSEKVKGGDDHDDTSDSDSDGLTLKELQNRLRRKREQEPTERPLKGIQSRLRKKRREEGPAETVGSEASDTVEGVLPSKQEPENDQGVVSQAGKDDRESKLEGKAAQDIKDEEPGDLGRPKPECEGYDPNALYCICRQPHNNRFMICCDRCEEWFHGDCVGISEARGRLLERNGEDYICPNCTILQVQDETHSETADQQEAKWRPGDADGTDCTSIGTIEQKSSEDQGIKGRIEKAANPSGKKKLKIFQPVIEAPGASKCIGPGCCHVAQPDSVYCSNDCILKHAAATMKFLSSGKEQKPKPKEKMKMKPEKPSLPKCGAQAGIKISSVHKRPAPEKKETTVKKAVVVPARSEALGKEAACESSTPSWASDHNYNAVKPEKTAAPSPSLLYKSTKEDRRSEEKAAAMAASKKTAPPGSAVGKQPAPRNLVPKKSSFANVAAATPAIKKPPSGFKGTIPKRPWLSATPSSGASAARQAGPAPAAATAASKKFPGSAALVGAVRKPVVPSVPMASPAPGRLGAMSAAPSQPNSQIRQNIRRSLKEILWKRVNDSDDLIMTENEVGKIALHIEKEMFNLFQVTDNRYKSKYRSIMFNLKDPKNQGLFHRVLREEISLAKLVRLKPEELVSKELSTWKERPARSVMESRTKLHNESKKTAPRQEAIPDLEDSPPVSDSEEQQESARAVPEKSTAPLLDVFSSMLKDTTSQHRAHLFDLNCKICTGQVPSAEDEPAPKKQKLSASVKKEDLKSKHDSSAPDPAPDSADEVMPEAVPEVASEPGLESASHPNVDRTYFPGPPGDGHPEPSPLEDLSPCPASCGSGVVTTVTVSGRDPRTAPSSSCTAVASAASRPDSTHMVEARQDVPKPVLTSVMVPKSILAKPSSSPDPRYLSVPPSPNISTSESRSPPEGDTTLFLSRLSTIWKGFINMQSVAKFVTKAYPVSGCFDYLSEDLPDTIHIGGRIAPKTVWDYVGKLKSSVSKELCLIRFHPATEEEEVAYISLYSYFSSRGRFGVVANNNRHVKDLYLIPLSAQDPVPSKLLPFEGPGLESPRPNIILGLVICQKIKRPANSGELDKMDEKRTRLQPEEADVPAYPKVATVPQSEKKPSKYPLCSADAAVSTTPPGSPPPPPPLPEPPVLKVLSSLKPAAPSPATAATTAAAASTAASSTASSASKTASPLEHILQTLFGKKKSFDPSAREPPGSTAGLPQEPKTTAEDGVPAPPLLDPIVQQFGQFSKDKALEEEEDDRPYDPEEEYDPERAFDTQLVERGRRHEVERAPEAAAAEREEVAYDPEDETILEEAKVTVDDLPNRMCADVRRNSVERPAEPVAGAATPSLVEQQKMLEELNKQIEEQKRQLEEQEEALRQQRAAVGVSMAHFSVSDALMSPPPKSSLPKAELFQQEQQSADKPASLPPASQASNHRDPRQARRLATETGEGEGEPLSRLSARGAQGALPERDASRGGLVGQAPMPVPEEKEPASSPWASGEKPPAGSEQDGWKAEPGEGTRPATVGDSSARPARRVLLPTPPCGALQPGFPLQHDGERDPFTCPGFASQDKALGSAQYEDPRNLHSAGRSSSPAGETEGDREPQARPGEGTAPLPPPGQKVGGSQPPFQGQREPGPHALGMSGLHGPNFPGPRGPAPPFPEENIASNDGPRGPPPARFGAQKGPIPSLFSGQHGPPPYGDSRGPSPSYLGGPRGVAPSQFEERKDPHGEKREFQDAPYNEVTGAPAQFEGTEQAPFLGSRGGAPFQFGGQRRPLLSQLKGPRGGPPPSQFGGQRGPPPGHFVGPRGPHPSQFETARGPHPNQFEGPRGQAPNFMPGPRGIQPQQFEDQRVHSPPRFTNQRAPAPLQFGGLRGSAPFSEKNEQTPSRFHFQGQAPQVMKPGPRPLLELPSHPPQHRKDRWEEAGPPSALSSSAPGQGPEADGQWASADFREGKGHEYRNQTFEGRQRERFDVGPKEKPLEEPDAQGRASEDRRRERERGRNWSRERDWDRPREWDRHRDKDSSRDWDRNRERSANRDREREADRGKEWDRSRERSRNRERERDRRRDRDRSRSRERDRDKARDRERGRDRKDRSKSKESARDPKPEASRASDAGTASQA
Chain of UniProt Q9HA47 (Q9HA47 whole entry): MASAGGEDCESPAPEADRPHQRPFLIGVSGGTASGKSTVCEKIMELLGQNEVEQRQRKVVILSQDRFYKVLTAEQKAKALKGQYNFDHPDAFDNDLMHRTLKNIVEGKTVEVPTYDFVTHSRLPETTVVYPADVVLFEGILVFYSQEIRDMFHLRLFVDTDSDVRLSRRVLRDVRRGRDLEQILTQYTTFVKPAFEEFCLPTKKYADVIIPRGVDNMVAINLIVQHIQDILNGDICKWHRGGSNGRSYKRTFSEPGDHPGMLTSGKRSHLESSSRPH
Chain of UniProt Q9Y5Z4 (Q9Y5Z4 whole entry): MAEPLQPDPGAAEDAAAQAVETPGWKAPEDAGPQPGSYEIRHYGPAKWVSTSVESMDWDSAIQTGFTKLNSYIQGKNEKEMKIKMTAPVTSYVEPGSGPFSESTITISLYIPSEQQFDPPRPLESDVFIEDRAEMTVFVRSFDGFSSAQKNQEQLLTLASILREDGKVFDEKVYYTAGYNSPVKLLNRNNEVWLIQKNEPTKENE

Target	NP40-soluble protein abundance (concentration: 1mM)	NP40-soluble protein abundance (concentration: 2mM)	NP40-soluble protein abundance (concentration: 4mM)	NP40-soluble protein abundance (concentration: 6mM)	NP40-soluble protein abundance (concentration: 8mM)	NP40-soluble protein abundance (concentration: 10mM)
CCDC86 (UniProt Q9H6F5)	1.12 ± 0.025	1.17 ± 0.096	1.2 ± 0.017	1.25 ± 0.05	1.31 ± 0.084	1.4 ± 0.13
HEBP2 (UniProt Q9Y5Z4)	0.978 ± 0.012	0.9687 ± 0.0064	0.952 ± 0.023	0.957 ± 0.021	0.964 ± 0.018	0.926 ± 0.042
ACAT2 (UniProt Q9BWD1)	0.987 ± 0.021	0.996 ± 0.038	0.931 ± 0.021	0.967 ± 0.017	0.951 ± 0.021	0.92 ± 0.02
SUPT16H (UniProt Q9Y5B9)	1.03 ± 0.016	1.01 ± 0.023	1.1 ± 0.049	1.24 ± 0.053	1.33 ± 0.055	1.46 ± 0.12
UniProt Q9H0W9|Q9H0W9-2	0.99 ± 0.035	0.972 ± 0.036	0.973 ± 0.029	0.974 ± 0.012	0.949 ± 0.043	0.935 ± 0.037
CHST12 (UniProt Q9NRB3)	1.001 ± 0.0077	0.999 ± 0.01	0.9935 ± 0.0064	1 ± 0.016	1.017 ± 0.0078	1.011 ± 0.0063
GRWD1 (UniProt Q9BQ67)	1.09 ± 0.064	1.01 ± 0.089	1.11 ± 0.068	1.05 ± 0.043	1.11 ± 0.073	1.04 ± 0.045
UTP11 (UniProt Q9Y3A2)	1.02 ± 0.026	1.04 ± 0.037	1.03 ± 0.025	1.05 ± 0.026	1.05 ± 0.018	1.08 ± 0.018
UCK1 (UniProt Q9HA47)	0.981 ± 0.029	1.01 ± 0.028	1.01 ± 0.011	1.02 ± 0.026	0.9745 ± 0.0089	1.01 ± 0.01
DIDO1 (UniProt Q9BTC0)	1.1 ± 0.035	1.18 ± 0.093	1.23 ± 0.043	1.28 ± 0.12	1.27 ± 0.12	1.36 ± 0.12
NOP58 (UniProt Q9Y2X3)	1.11 ± 0.021	1.17 ± 0.013	1.17 ± 0.014	1.24 ± 0.054	1.32 ± 0.033	1.46 ± 0.057
PSMB7 (UniProt Q99436)	0.946 ± 0.04	0.909 ± 0.061	0.906 ± 0.057	0.928 ± 0.086	0.918 ± 0.081	0.9 ± 0.13
WDR3 (UniProt Q9UNX4)	1.07 ± 0.015	1.09 ± 0.1	1.33 ± 0.039	1.55 ± 0.026	1.8 ± 0.064	1.78 ± 0.15
NOB1 (UniProt Q9ULX3)	0.972 ± 0.013	0.956 ± 0.027	0.984 ± 0.042	0.966 ± 0.023	1 ± 0.043	1 ± 0.047
PARP12 (UniProt Q9H0J9)	0.982 ± 0.046	0.946 ± 0.042	1.01 ± 0.022	0.991 ± 0.015	1.04 ± 0.029	1.01 ± 0.023
